# Test results reported in PubChem BioAssay (NCI).
# About 83,000 compounds went through this panel and 20% of them were active in at least one assay; those are over-represented in the sample as a whole.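 Activity criterion: percent growth below 10, measured after cells in 96-well plates were exposed to a single compound concentration for 48 hours.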 A number with no mark means an inactive call. Calls of active or inactive are those of the source.
# Test system: COLO 205 colon
# Experiment: NCI-60 one-dose screen, 48 h (100 = growth as untreated, 0 = no growth, -100 = all killed)
# Details: 10 µM unless noted
row,Compound,growth
1,CCCCN(CCCC)c1ccc(C(=N)c2ccc(N(CCCC)CCCC)cc2)cc1,-96.2% (active)
2,Clc1ccc(-c2nc3ccccc3s2)cc1Cl,111%
3,Cc1nc2c3c(ncn2n1)Oc1c(c(=O)[nH]c2ccccc12)C3c1ccc(Cl)cc1 (centres undefined),107%
4,O=C(NNC(=S)Nc1ccccc1)c1cc2ccc1CCc1ccc(cc1)CC2,77%
5,O=C(Nc1ccc2c(c1)OCCO2)C(=O)c1c[nH]c2ccccc12,10.2%
6,COc1ccc2c(c1)C(c1cc(OC)c3c(c1)OCO3)C1=C(COC1=O)N2 (centres undefined),-22.6% (active)
7,Fc1ccc(Nc2nc(NCCNc3ccnc4cc(Cl)ccc34)nc(N3CCOCC3)n2)cc1,-85.7% (active)
8,S=c1[nH]nc(-c2cc3ccc2CCc2ccc(cc2)CC3)n1-c1ccccc1,106%
9,CC(C)(C)NCCC(O)c1cc2c(Cl)cc(Cl)cc2c2cc(C(F)(F)F)ccc12 (centres undefined),-87.3% (active)
10,COc1ccc2cc(-c3ccc(-c4ccc(C(=N)N)cc4)s3)ccc2c1,72.5%
11,CCN(CC)CCC(CNc1c2ccc(Cl)cc2nc2ccc(OC)cc12)c1ccccc1 (centres undefined),-91.9% (active)
12,Cc1ccc(S(=O)(=O)C2=C3C(=C(c4ccccc4)c4ccccc43)CN(S(=O)(=O)c3ccc(C)cc3)C2)cc1,71.3%
13,Cc1ccc(S(=O)(=O)NCCNc2nccc(-c3c(-c4cccc(N)c4)nc4sccn34)n2)cc1,105%
14,CC(C)NCCCNC1=C(Cl)C(=O)c2ccccc2C1=O,95.4%
